Experimental data as given in PubChem BioAssay AID1159580 (chemical genetic matrix, 2015).
Values joined by “and” are separate entries in the source; they are usually repeats but may differ in a detail not shown here. Identical values can stand only once. Among all 5,500 compounds or so, about 2,000 (36%) were called active. Inconclusive results (about 18%) are left out. Cut-off read from the data, not from the text of the source: active = normalized growth mostly below about 0.91 (no sharp cut-off); inconclusive = no clear call, values can overlap the other calls; inactive = mostly above about 0.92. The list shows a part of the results.

Assay: chemical genetic growth profiling, strain panel (AID 1159580);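 note: tested at 20 µM; growth read once vehicle control cultures reached saturation at 30 °C; 1 = growth at the plate median or of vehicle wells; lower values mean less growth of the strain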
Settings: S. cerevisiae deletion strains, growth OD

Measured: normalized growth

Nc1ccc(S(=O)(=O)Nc2ccnn2-c2ccccc2)cc1
inactive: locus YAL013W, strain DEP1, stronger effect = lower value 1.04 | locus YAL021C, strain ccr4, stronger effect = lower value 0.986 | locus YAL026C, strain drs2, stronger effect = lower value 0.977 | locus YAL030W, strain snc1, stronger effect = lower value 1.01 | locus YAL040C, strain CLN3, stronger effect = lower value 1.02 | locus YBL061C, strain skt5, stronger effect = lower value 1.01 | locus YBR009C, strain hhf1, stronger effect = lower value 1.01 | locus YBR021W, strain FUR4, stronger effect = lower value 0.994 | locus YBR023C, strain chs3, stronger effect = lower value 0.999 | locus YBR171W, strain sec66, stronger effect = lower value 0.993 | locus YBR229C, strain ROT2, stronger effect = lower value 1.01 | locus YBR231C, strain swc5, stronger effect = lower value 1.01 | locus YBR279W, strain paf1, stronger effect = lower value 0.996 | locus YCL011C, strain gbp2, stronger effect = lower value 0.982 | locus YCL016C, strain dcc1, stronger effect = lower value 0.999 | locus YCL029C, strain bik1, stronger effect = lower value 0.995 | locus YCL061C, strain MRC1 (second series), stronger effect = lower value 1.02 | locus YCL061C, strain MRC1, stronger effect = lower value 0.997 | locus YCL069W, strain vba3, stronger effect = lower value 0.991 | locus YCR088W, strain abp1, stronger effect = lower value 0.982 | locus YDL005C, strain med2, stronger effect = lower value 0.98 | locus YDL035C, strain GPR1, stronger effect = lower value 0.999 | locus YDL040C, strain nat1, stronger effect = lower value 0.993 | locus YDL074C, strain BRE1, stronger effect = lower value 1.02 | locus YDL101C, strain DUN1, stronger effect = lower value 1.02 | locus YDL134C, strain PPH21, stronger effect = lower value 0.995 | locus YDL185W, strain tfp1, stronger effect = lower value 1 | locus YDL192W, strain arf1, stronger effect = lower value 0.995 | locus YDR001C, strain nth1, stronger effect = lower value 0.994 | locus YDR069C, strain doa4, stronger effect = lower value 0.999 | locus YDR101C, strain arx1, stronger effect = lower value 1.01 | locus YDR137W, strain rgp1, stronger effect = lower value 0.938 | locus YDR150W, strain NUM1, stronger effect = lower value 1.02 and 1.01 | locus YDR159W, strain sac3, stronger effect = lower value 1.02 | locus YDR162C, strain NBP2, stronger effect = lower value 0.999 | locus YDR195W, strain ref2 0.961 | locus YDR297W, strain sur2, stronger effect = lower value 0.998 | locus YDR318W, strain mcm21, stronger effect = lower value 0.99 | locus YDR334W, strain swr1, stronger effect = lower value 0.95 | locus YDR335W, strain msn5, stronger effect = lower value 0.998 | locus YDR363W, strain ESC2, stronger effect = lower value 1.01 | locus YDR388W, stronger effect = lower value 1 | locus YDR392W, strain spt3, stronger effect = lower value 0.96 | locus YDR502C, strain sam2, stronger effect = lower value 1.03 | locus YEL003W, strain gim4, stronger effect = lower value 0.986 | locus YEL037C, strain rad23, stronger effect = lower value 0.991 | locus YEL061C, strain CIN8 (second series), stronger effect = lower value 0.992 | locus YEL061C, strain CIN8, stronger effect = lower value 1.01 | locus YER002W, strain NOP16, stronger effect = lower value 1.01 | locus YER015W, strain faa2, stronger effect = lower value 0.997 | locus YER016W, strain bim1, stronger effect = lower value 1.01 | locus YER110C, stronger effect = lower value 0.993 | locus YER111C, strain swi4, stronger effect = lower value 1.01 | locus YER155C, strain BEM2 (second series), stronger effect = lower value 1 | locus YER155C, strain BEM2, stronger effect = lower value 1.01 | locus YER167W, strain BCK2, stronger effect = lower value 1 | locus YFR010W, strain ubp6, stronger effect = lower value 0.986 | locus YGL078C, strain dbp3, stronger effect = lower value 0.999 | locus YGL086W, strain mad1, stronger effect = lower value 1 | locus YGL167C, strain pmr1, stronger effect = lower value 1 | locus YGL173C, strain kem1, stronger effect = lower value 0.986 | locus YGL227W, strain vid30, stronger effect = lower value 0.998 | locus YGL240W, strain doc1, stronger effect = lower value 1.02 | locus YGL248W, strain PDE1, stronger effect = lower value 1.01 | locus YGL253W, strain hxk2, stronger effect = lower value 0.988 | locus YGR135W, strain pre9, stronger effect = lower value 0.994 | locus YGR229C, strain SMI1, stronger effect = lower value 1.03 | locus YGR252W, strain gcn5, stronger effect = lower value 0.958 | locus YHR013C, strain ard1, stronger effect = lower value 1.04 | locus YHR027C, strain rpn1, stronger effect = lower value 0.987 | locus YHR030C, strain SLT2, stronger effect = lower value 1.01 and 0.958 | locus YHR079C, strain IRE1 (second series), stronger effect = lower value 0.994 | locus YHR079C, strain IRE1, stronger effect = lower value 0.967 | locus YHR094C, strain hxt1, stronger effect = lower value 0.988 | locus YHR129C, strain ARP1, stronger effect = lower value 1.01 | locus YHR142W, strain chs7, stronger effect = lower value 0.965 | locus YHR200W, strain rpn10, stronger effect = lower value 0.991 | locus YIL066C, strain RNR3, stronger effect = lower value 1.02 | locus YIL073C, strain SPO22, stronger effect = lower value 0.972 | locus YIL125W, strain kgd1, stronger effect = lower value 1 | locus YIR030C, strain dcg1, stronger effect = lower value 0.993 | locus YJL092W, strain hpr5, stronger effect = lower value 0.984 | locus YJL095W, strain BCK1 (second series), stronger effect = lower value 0.996 | locus YJL095W, strain BCK1, stronger effect = lower value 1.05 and 0.981 | locus YJL115W, strain asf1, stronger effect = lower value 0.965 | locus YJL129C, strain trk1, stronger effect = lower value 0.991 | locus YJL134W, strain LCB3, stronger effect = lower value 1 | locus YJL154C, strain vps35, stronger effect = lower value 0.979 | locus YJL164C, strain tpk1, stronger effect = lower value 0.994 | locus YJL166W, strain qcr8, stronger effect = lower value 1.01 | locus YJL168C, strain set2, stronger effect = lower value 0.996 | locus YJL187C, strain SWE1 (second series), stronger effect = lower value 1.02 | locus YJL187C, strain SWE1, stronger effect = lower value 1 | locus YJR043C, strain POL32, stronger effect = lower value 1 | locus YJR066W, strain TOR1, stronger effect = lower value 0.888
